IDH1 R132H inh = qHTS for Inhibitors of mutant isocitrate dehydrogenase 1 (IDH1): qHTS. Isocitrate dehydrogenase [NADP] cytoplasmic (Homo sapiens), O75874. hit rate 0.093% among 390,000. Potency, µM (top dose mostly 76.6 µM), for the others: at the top dose activity change, negative = inhibition, actives largely listed as inhibitors. IDH1-R132H enzyme, NADPH consumption, diaphorase/resazurin fluorescence; also: potency is read from the fitted curve at half-maximal effect; % is scaled to controls: 0 for no effect and ±100 for the full control effect; nearly all actives have a fitted effect of over 65% in size
Target sequence (O75874 whole entry R132H, stated change not applied): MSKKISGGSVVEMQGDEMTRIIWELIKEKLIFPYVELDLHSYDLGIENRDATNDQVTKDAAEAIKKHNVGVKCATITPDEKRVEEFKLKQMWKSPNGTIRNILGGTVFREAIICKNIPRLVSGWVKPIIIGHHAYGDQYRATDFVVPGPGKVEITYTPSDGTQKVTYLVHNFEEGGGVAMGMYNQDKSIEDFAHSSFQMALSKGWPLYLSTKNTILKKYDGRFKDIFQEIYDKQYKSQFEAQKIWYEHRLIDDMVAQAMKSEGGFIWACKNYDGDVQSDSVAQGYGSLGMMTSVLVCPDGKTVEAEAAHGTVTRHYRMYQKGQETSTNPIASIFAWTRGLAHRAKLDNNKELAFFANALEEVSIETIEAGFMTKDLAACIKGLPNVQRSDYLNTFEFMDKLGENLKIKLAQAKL
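IDH1-R132H (0.5 ug/mL) preincubated 30 min with compound, then NADPH (0.016 mM) and alpha-KG (2 mM) added; 80 min at RT, pH 7.5. Remaining NADPH coupled via diaphorase/resazurin to fluorescence (540/590 nm); concentration-response curves normalized to no-enzyme control.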
Mito fusion act = qHTS Assay for Small Molecule Inhibitors of Mitochondrial Division or Activators of Mitochondrial Fusion | S. cerevisiae fusion-defective mutant growth rescue, CellTiterGlo 48 h | Potency, µM (series often up to 46.1 µM), for the others: at the highest dose growth rescue (activation), usual class: activators | hit rate 0.23% among 320,000 | AID 485298, 2010; also: potency is read from the fitted curve at half-maximal effect; % of control where 0% means no effect; nearly all actives have a fitted effect of over 45% in size
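Temperature-sensitive fusion-defective S. cerevisiae (e.g. fzo1-1, mgm1-5) were grown with compound in YPEG medium (3% ethanol, 3% glycerol) for 48 hours at 37C. Growth rescue was measured as viability by CellTiterGlo luminescence after 10 minutes at ambient.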
ClpP mod = qHTS Assay for Activators of ClpP; ATP-dependent Clp protease proteolytic subunit (Bacillus subtilis (strain 168)), P80244; purified B. subtilis ClpP, FRET peptide cleavage, 20 min; Potency, µM (top dose mostly 57.5 µM), for inactives: at the highest dose activity change, negative = active; hit rate 1.9% among 340,000; active = well fitted falling curve with a large enough effect; inconclusive = small, poorly fitted or top-dose-only effect; inactive = no such curve, though single readings can be large or run the other way; also: potency is read from the fitted curve at half-maximal effect; the source files actives as falling curves though it sought activators and does not explain the sign; nearly all actives have a fitted effect of over 65% in size
Target sequence (P80244 whole entry, looked up): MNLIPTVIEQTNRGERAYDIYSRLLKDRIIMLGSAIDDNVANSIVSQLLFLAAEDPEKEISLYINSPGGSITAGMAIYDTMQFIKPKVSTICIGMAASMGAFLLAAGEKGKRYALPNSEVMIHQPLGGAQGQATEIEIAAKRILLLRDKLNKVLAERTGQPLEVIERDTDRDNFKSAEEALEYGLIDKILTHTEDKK
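Purified B. subtilis ClpP, 10 microg/mL final in Tris/HCl pH8 with KCl, BSA, glycerol and Tween-20, cleaved an Abz/nitrotyrosine-quenched decapeptide. Fluorescence (ex 320, em 430) was read at 0 and 20 min at room temperature. Delta was normalized to 5.8 microM ADEP and DMSO/no-enzyme controls.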
ASM inhibitor = Inhibitors of Secretory Acid Sphingomyelinase (S-ASM): qHTS. hit rate 0.006% among 340,000. Potency, µM (top dose mostly 57.5 µM), inactives show top-dose activity change, negative = inhibition, hits mostly inhibitors. placental ASM, HMU-PC fluorogenic substrate, 60 min. Sphingomyelin phosphodiesterase (Homo sapiens), P17405; also: potency is read from the fitted curve at half-maximal effect
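qHTS format. ASM enzyme prepared from human placenta hydrolyses the fluorogenic substrate HMU-PC0 (9 uM final) over 60 min at 37 °C after a 10 min compound preincubation.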
LDHA inh = qHTS assay for inhibitors of human lactate dehydrogenase; L-lactate dehydrogenase A chain (Homo sapiens), P00338; purified LDHA, NADH/diaphorase-resazurin fluorescence; hits give low values; activity change, % (values are at about 110 or 230 µM); hit rate 0.15% among 480,000; AID 1347041, 2019; in the data active = activity change below about -30%; inconclusive = mostly about -25% to -30%;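 also: plate controls were DMSO wells for no effect and wells without enzyme for full effect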
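Remaining NADH was detected by diaphorase (0.133 mg/mL) converting 37 µM resazurin to fluorescent resorufin, read at 0 and 20 minutes. The preceding 5-minute room-temperature reaction used 2 nM LDHA, 0.2 mM sodium pyruvate and 0.06 mM NADH at pH 7.4.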
RGS4 inh = Inhibitors of Regulator of G Protein Signaling (RGS) 4: qHTS; Regulator of G-protein signaling 4 (Homo sapiens), P49798; Transcreener GDP fluorescence polarization, RGS4-accelerated GTP hydrolysis; Potency, µM (doses to about 114 µM), for the others: at the top dose activity change, negative = inhibition, usual class: inhibitors; hit rate 0.039% among 390,000; AID 504845, 2011; also: potency is read from the fitted curve at half-maximal effect; % is scaled to controls: 0 for no effect and ±100 for the full control effect; nearly all actives have a fitted effect of over 75% in size
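MLSMR compounds (23 nl, pin-transferred) preincubated 10 min at room temperature with a 500nM (2x) first reagent, then RGS4 at 900nM (2x) plus Transcreener GDP mix added; fluorescence polarization (620/688 nm) read before and after 90 min at 30 °C.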
An asterisk follows results filed as active; i = inactive; u = inconclusive; x = no result given; ! = not confirmed by another sample; [ ] = dose if it differs, or a comment. This excerpt belongs to a sample that is enriched for hits. Unless noted, calls follow the shape of the dose curve; as a rule, active = well fitted curve in the direction sought with a large enough effect; inconclusive = small, poorly fitted or top-dose-only effect, or another doubt; inactive = no such curve, though single readings can be large; an effect the other way counts as inactive or inconclusive.

SMILES	IDH1 R132H inh	Mito fusion act	ClpP mod	ASM inhibitor	LDHA inh	RGS4 inh
CC(C)(C)NS(=O)(=O)c1ccc(CCC(=O)Nc2ccc3c(c2)OCO3)cc1	14%	-1%	-3%	2%	3	11%
CCN1CCN(c2oc(-c3ccc([N+](=O)[O-])cc3)nc2C#N)CC1	-2%	-3%	x	-4%	10	-36%
CN(C)CCC(=O)N1C/C(=C/c2ccccc2)C(=O)/C(=C\c2ccccc2)C1	4%	x	35µM*	1%	-2	u
Cc1cccc(CN2C3=NCCCN3c3ccccc32)c1	0%	-24%	1%	3%	-5	-8%
CCOC(=O)C1CCN(CC(C)(C)NS(=O)(=O)c2ccc(Cl)cc2)CC1	9%	5%	2%	1%	-4	-2%
Cc1c(NC(=O)c2c(NC(=O)CNC3CC3)sc3c2CCCC3)c(=O)n(-c2ccccc2)n1C	3%	-8%	-19%	-4%	-89*	-2%
CCn1c(/C=C/c2ccccc2)nc2ccccc21	13%	-12%	14µM*	269%	-1	-8%
Fc1ccc(Nc2c(-c3ccco3)nc3ccccn23)cc1	3%	-1%	28µM*!	175%	-3	-4%
COCCCNC(=O)c1c(N)n(/N=C/c2cccnc2)c2nc3ccccc3nc12	3%	13%	3%	233%	2	-52%
Cc1sc2nc(SCc3cccc(Cl)c3)n(CCCN3CCOCC3)c(=O)c2c1C	x	x	x	x	0	x
COc1cc(Cl)c(C)cc1NC(=O)c1cn(C2CCCC2)c(=O)c2c1c1ccccc1n2C	-14%	x	-7%	x	-15	0%
COC(=O)c1oc2nc(C)cc(C)c2c1N	9%	-1%	28µM*	64%	-5	-22%
COc1ccc(-c2nc(-c3ccccc3)nc(Cl)c2C#N)cc1	5%	-4%	32µM*	1%	2	-3%
CCCCN(CCCC)c1cc(C)nc(-c2ccccc2O)n1	2%	1%	32µM*	11%	9	0%
Cc1cc(OCC(=O)OCC(=O)NCc2ccc3c(c2)OCO3)ccc1Cl	16%	-5%	-1%	-2%	-2	-15%
Cc1cc(C)cc(OC(C)c2ccnc3nc(/N=C/N(C)C)nn23)c1 (stereo not drawn)	11%	2%	28µM*	15%	-6	17%
Nc1c(C(=O)Nc2ccc3c(c2)OCCO3)nnn1Cc1ccc(F)cc1	2%	13%	11µM*	x	-4	22%
Cc1ccc(C)c(OCCn2cc(C(=O)O)c3ccccc32)c1	33µM*	24%	x	-19%	-12	9%
Cc1c(NC(=S)N/N=C/c2ccc(N(C)C)cc2)c(=O)n(-c2ccccc2)n1C	3%	-8%	32µM*	i	-4	-26%
CC1(C)CC(=O)C2=C(C1)c1c(ccc3ccccc13)NC2c1ccc(Br)o1 (stereo not drawn)	-2%	13%	13µM*	i	-5	10%[11.4 µM]
CCc1ccc2c(c1)-c1ccccc1S(=O)(=O)N2CC(=O)N1CCCCCC1	x	x	x	x	9	x
CC1CCCCN1C(=S)Nc1ccc2nc3n(c(=O)c2c1)CCCCC3 (stereo not drawn)	6%	-3%	28µM*	14%	-3	-42%
CC1=C(C(=O)OCCOC(C)C)C(c2cccnc2)C2=C(CCCC2=O)N1 (stereo not drawn)	0%	-5%	u	476%	-3	24%
O=C(NCc1ccccc1)C(c1ccccc1)n1c(=O)c(-c2cc3ccccc3[nH]2)nc2ccccc21 (stereo not drawn)	x	x	3%	x	-4	x
CN1c2ccccc2-c2nc3ccccc3n2C1c1ccncc1 (stereo not drawn)	6%	1%	20µM*	340%	-2	-2%
SMILES	IDH1 R132H inh	Mito fusion act	ClpP mod	ASM inhibitor	LDHA inh	RGS4 inh
COc1cccc(-c2nnc(Nc3nc4c(F)cccc4s3)o2)c1	11%	9%	28µM*	i	-4	-14%
CCCC1C2CN(C(C)C)CC=C2C(C#N)=C(N)C1(C#N)C#N (stereo not drawn)	u	0%	28µM*	i	12	-10%
COc1ccc(C(Nc2ccccn2)c2c(NC(=O)c3ccco3)sc(C)c2C)cc1 (stereo not drawn)	-3%	13µM*	-16%	-1%	3	-18%
Cc1ccc(OCC(=O)N2CCN(S(=O)(=O)c3cccs3)CC2)cc1	x	x	x	x	8	x
CCc1ccccc1NC(=O)Cn1c2ncccc2c(=O)n1-c1ccccc1	3%	x	4%	x	-3	-11%
CCS(=O)(=O)Nc1ccc(-c2cc(-c3ccccc3)c3cc(C)ccc3n2)cc1	0%	-37%	18µM*	4%	0	-14%
Cc1ccc(-n2nnnc2SCc2nc3ccsc3c(=O)[nH]2)cc1C	x	x	x	x	7	x
O=C(NCCc1ccccc1F)NC1CC1	x	x	x	x	-4	x
Cc1ccc(Nc2nc3ccccc3[nH]2)nc1	-3%	13%	35µM*	2%	-10	-1%[11.4 µM]
Cc1ccccc1CNC(=O)c1ccc(CSc2nc3cccnc3n2Cc2ccccc2)cc1	0%	x	5%	x	0	-7%
CCCCN(CC)c1nc(-c2ccc([N+](=O)[O-])cc2)nc2ccccc12	x	x	x	x	-5	x
COc1cc(C(=O)NCCc2csc(-c3ccc(Cl)cc3)n2)cc(OC)c1OC	-1%	x	-11%	x	-1	-4%
O=C(c1ccccc1)c1cccc(NC(=O)c2ccc(Br)o2)c1	4%	u	-4%	-24%	-2	-33%
CCCCNC(=O)c1ccc2c(c1)NC(=O)C(CS(=O)(=O)Cc1ccc(C)cc1)N2 (stereo not drawn)	2%	x	u	x	-1	-20%
COc1ccc(-c2ccc(-c3noc(-c4cc(OC)cc(OC)c4)n3)c(OC)n2)cc1	-1%	x	16µM*	x	-9	4%
CC1Oc2ccccc2C=C1/C=C/C(=O)c1ccc(O)cc1 (stereo not drawn)	x	x	x	x	-9	x
CCCCOc1ccccc1C1C(C(=O)OC)=CN(CC)C=C1C(=O)OC	-2%	14%	14µM*	i	1	1%
O=C(NCCOc1ccccc1)c1ccccc1[N+](=O)[O-]	-3%	12%	-2%	-3%	-17	10%
Cc1cc(=O)oc2cc(OS(=O)(=O)c3ccc(F)cc3)ccc12	x	x	x	x	10	x
Cc1cc(=O)oc2cc(OCC(=O)Nc3cccc(S(=O)(=O)N(C)C)c3)ccc12	1%	-4%	-13%	8%	-2	11%
COCCn1cc(C(=O)N2CCN(C)CC2)c2c3ccccc3n(C)c2c1=O	1%	4%	11µM*	30%	-1	-1%
Cc1cccc(C(=O)Nc2ccc(NC(=S)NC(=O)c3cccc(Cl)c3)cc2)c1	x	x	x	x	-3	x
CCOC(=O)Cc1cc(-c2ccc(F)cc2)nc2ccc3ccccc3c12	5%	2%	22µM*	-5%	-3	-13%
